Results filed as inconclusive are left out. Values without a mark were called inactive. Activity calls are given as the source filed them. Calls come from the whole dose curve; as a rule, active = well fitted activation curve with a large enough effect in the main read-out, with a control signal flat (not every such curve was filed as active); inconclusive = small, poorly fitted or top-dose-only effect, or effect the other way, or a change in a side signal; inactive = flat fitted curve, though single readings scatter.
Biological target: 3',5'-cyclic-AMP phosphodiesterase 4B (Homo sapiens) (UniProt Q07343)
Sequence (Q07343 whole entry, looked up): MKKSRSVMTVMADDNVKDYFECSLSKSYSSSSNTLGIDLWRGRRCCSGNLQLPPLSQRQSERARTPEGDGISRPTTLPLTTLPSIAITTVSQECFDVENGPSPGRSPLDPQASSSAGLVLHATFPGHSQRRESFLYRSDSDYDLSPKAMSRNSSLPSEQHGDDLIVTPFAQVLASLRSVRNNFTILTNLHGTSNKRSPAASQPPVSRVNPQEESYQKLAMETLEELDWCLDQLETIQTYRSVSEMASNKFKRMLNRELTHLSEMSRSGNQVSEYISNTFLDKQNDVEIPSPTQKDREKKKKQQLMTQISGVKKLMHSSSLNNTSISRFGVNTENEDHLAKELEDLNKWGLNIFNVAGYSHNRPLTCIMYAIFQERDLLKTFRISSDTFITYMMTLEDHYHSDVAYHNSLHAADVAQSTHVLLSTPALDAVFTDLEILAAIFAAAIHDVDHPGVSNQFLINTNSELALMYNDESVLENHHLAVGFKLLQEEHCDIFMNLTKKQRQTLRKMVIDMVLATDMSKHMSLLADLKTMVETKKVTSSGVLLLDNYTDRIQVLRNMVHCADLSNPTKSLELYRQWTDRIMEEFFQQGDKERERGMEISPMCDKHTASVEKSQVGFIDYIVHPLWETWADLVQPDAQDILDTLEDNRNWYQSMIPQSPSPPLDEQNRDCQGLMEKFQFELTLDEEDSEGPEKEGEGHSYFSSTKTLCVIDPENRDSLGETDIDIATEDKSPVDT
Experiment: qHTS Assay for Inhibitors of PDE-IV (AID 607); note: % of control where 0% means no effect
Details: HEK293 ACTOne CNG channel cells, membrane potential fluorescence; series mostly up to 22.9 µM; activation (PDE inhibition): at the top concentration
Source text: NIH Chemical Genomics Center [NCGC]
NIH Molecular Libraries Screening Centers Network [MLSCN]
The cyclic nucleotide phosphodiesterases (PDEs) are proteins that catalyze hydrolysis of 3', 5'-cyclic nucleotides, such as cyclic adenosine monophosphate (cAMP) and cyclic guanosine monophosphate (cGMP), to their corresponding 5'-nucleotide monophosphates. These enzymes play an important role in controlling cellular concentrations of cyclic nucleotides and have a central role in a variety of intracellular signaling events. cAMP PDEs are emerging as a promising class of drug targets in asthma and cardiovascular disease therapeutic areas.
There are no commercially available cell-based screening assays for PDE inhibitors: currently biochemical assays are done using pure substrates (cAMP or cGMP) and purified recombinant PDE enzymes. As with other biochemical screens on intracellular targets, false positives and false negatives may result from issues involving cell membrane permeability, cellular metabolism, and the like.
Here we report the development of a cell-based screening assay for cAMP phosphodiesterase (PDE) inhibitors. The assay is based on the BD ACTOne# technology (BD Biosciences) which utilizes a modified cyclic nucleotide-gated channel (CNG) to monitor intracellular cAMP changes in live cells. The CNG channel is localized on the plasma membrane, and opens when the intracellular cAMP level increases, resulting in ion flux and cell membrane depolarization. The influx of cations through the CNG channel can be quantified using membrane potential (MP) dyes. We modified the BD ACTOne technology to allow the detection of PDE inhibitors, and performed an inhibitor screen for PDE-IV, which is expressed endogenously in HEK293 cells. We optimized this assay in homogeneous 1536-well plate assay format for high throughput screening.
NCGC Assay Protocol Summary:
The medium contained 10% FBS (Invitrogen), 2 mM L-glutamine, and 250 ug/ml G418 (Cellgro) and 1 ug/ml puromycin (Clontech). ACTOneTM parental cells (BD Biosciences) were maintained in the same medium without puromycin.
The activity of the CNG channel was measured by BD ACTOneTM membrane potential dye kit (BD Biosciences). Forskolin, a positive control for cAMP activation and RO 20-1724, a PDE inhibitor, were both purchased from Sigma and solublized in DMSO.
Sequence,Parameter,Value,Description
1,Reagent,3 uL,1000 cells/well 1536 TC treated Black plate
3,Compound,0.5 uL,Kalypsys dispense RO 20-1724 100 uM final [A]
4,Reagent,3 uL,BD membrane potential dye
6,Compound,23 nL,Final concentration was 0.7nM to 22.9uM
8,Detector,EX 535 / EM 590 [B],Envision
Footnotes: [A] The stock 2 mM RO 20-1724 PDE inhibitor was made in 10 % DMSO. Parental cell line received 10 uM forskolin + 100 uM RO. [B] Envsion settings: Bottom Excitation 535/20 nm top emission 590/20, gain of 150 and 5 flashes per well.
Keywords: PDE, PDE-IV, cytotoxicity, flourescence, MLSMR, MLSCN, NIH Roadmap, qHTS, NCGC

Row | SMILES | activation (PDE inhibition) [%] | Potency
1 | CN1CCN(c2ccnc(-c3cccc(NS(C)(=O)=O)c3)n2)CC1 | 6.11 | 
2 | O=C(Nc1cccc(F)c1)N1CCC2(CC1)CCN(C(=O)c1cccc(F)c1)CC2 | 5.92 | 
3 | CC(=O)N1CCC2(CCN(Cc3ccc(C#N)cc3)CC2)CC1 | 16.6 | 
4 | Cc1noc(C)c1-c1nc(N(C)Cc2ccco2)c2ccccc2n1 | -16.4 | 
5 | CC(C)NC[C@H](O)c1cc(O)cc(O)c1 |  | inactive
6 | COC(=O)N1CCC[C@@]2(CCN(C(=O)Nc3ccc(OC)cc3)C2)C1 | 10.6 | 
7 | CC(=O)N1CCC2(CC1)CCN(C(c1ccccc1)c1ccccc1)CC2 | 4.79 | 
8 | CN(C)c1ccc(-c2nc(N(C)C)c3ccccc3n2)cc1 | 1.32 | 
9 | COc1ccc(C(=O)N2CCC[C@@]3(CCN(Cc4cc(C(F)(F)F)cc(C(F)(F)F)c4)C3)C2)cc1 | 3.56 | 
10 | COc1ccc(C(=O)N2CCC3(CCCN(CC(C)C)C3)CC2)cc1 | -0.45 | 
11 | O=C(c1ccncc1)N1CCC2(CCN(Cc3nccs3)CC2)CC1 | -26.1 | 
12 | O=C(c1ccco1)N1CCC2(CC1)CCN(c1ccccn1)CC2 | 0.0118 | 
13 | COCC(=O)N1CCC2(CCCN(c3ccccc3)C2)CC1 | -3.19 | 
14 | COCC(=O)N1CCC2(CCCN(C(c3ccccc3)c3ccccc3)C2)CC1 | -5.74 | 
15 | COc1ccc(Oc2ncc3ncc(=O)n(-c4ccc(OC)cc4)c3n2)cc1 | -5.57 | 
16 | COc1ccc(-c2nc3cnc(N(C)C)nc3n(Cc3ccc(F)cc3)c2=O)cc1 | 1.92 | 
17 | COc1ccccc1CNc1cc(-c2cccc(C#N)c2)ncn1 | 19.1 | 
18 | O=S(=O)(c1ccccc1)N1CCC2(CCN(c3cccc(-c4ccccc4)c3)CC2)CC1 | -17.4 | 
19 | COc1ccc(CNc2ccnc(-c3ccc(C(=O)N(C)C)cc3)n2)c(OC)c1 | 19.9 | 
20 | COc1ncc2nc(-c3cccs3)c(=O)n(Cc3ccc(F)cc3)c2n1 | 23.7 | 

Row | SMILES | activation (PDE inhibition) [%] | Potency
21 | O=c1c(-c2cccs2)nc2cnc(Nc3ccccc3)nc2n1C[C@H]1CCCO1 | 25.2 | 
22 | COc1ccc(C(=O)N2CCC3(CCCN(C(=O)NC(C)C)C3)CC2)cc1 | 2.06 | 
23 | CN(C)C(=O)c1ccc(-c2nc(N(C)C)c3ccccc3n2)cc1 | -8.25 | 
24 | COC(=O)N1CCC2(CCCN(C(=O)Nc3ccc(OC)cc3)C2)CC1 | -0.191 | 
25 | O=c1c(-c2ccc(Cl)cc2)nc2cnc(N3CCNCC3)nc2n1Cc1ccc(F)cc1 | -10.7 | 
26 | COc1ccc(CNc2ncncc2-c2ccccc2C)c(OC)c1 | 16 | 
27 | CS(=O)(=O)Nc1cccc(-c2cncnc2-n2ccnc2)c1 | 16.6 | 
28 | COc1ccc(C(=O)N2CCC3(CCN(Cc4ccccc4)CC3)CC2)cc1 | 17.1 | 
29 | C[C@@H]1CCC[C@H](C)N1NC(=O)c1ccc(Cl)c(S(N)(=O)=O)c1 | -2.02 | 
30 | COc1cccc(-c2nccc(NCc3cnc(C)cn3)n2)c1 | 6.95 | 
31 | CO/N=C(\C(=O)N[C@@H]1C(=O)N2C(C(=O)O)=C(COC(C)=O)CS[C@@H]12)c1csc(N)n1 |  | inactive
32 | C[C@@H]1COc2c(N3CCN(C)CC3)c(F)cc3c(=O)c(C(=O)O)cn1c23 |  | inactive
33 | COc1ccc(NC(=O)N2CCCC3(CCN(C(C)=O)CC3)C2)cc1 | -2.9 | 
34 | CN(Cc1ccco1)c1ncncc1-c1ccccc1C(F)(F)F | 21.4 | 
35 | O=C(c1cc(C(F)(F)F)cc(C(F)(F)F)c1)N1CCC2(CCCN(c3ccccn3)C2)CC1 | 14.3 | 
36 | COCCn1c(=O)c(C)nc2cnc(Nc3cccc(OC)c3)nc21 | 5.55 | 
37 | COc1ccc(C(=O)N2CCC3(CC2)CN(c2cccc(-c4ccccc4)c2)C3)cc1 | -10.7 | 
38 | COc1ccc(C(=O)N2CCC3(CCCN(Cc4cc(C(F)(F)F)cc(C(F)(F)F)c4)C3)CC2)cc1 | -2.32 | 
39 | COc1cccc(-c2ccc3ncnc(NCCNC(C)=O)c3c2)c1 | 2.17 | 
40 | COc1cccc(Cn2c(=O)c(-c3cccs3)nc3cnc(Nc4ccccc4)nc32)c1 | -1.93 | 

Reference: PubChem BioAssay (NCATS)
